Measured values from PubChem BioAssay AID489025 (Southern Research Specialized Biocontainment Screening …, 2010).
Out of some 2,300 compounds screened, about 790 (34%) were called active. The list shows a part of the results. Potency and affinity values are given separately. A number with no mark means an inactive call. How the calls were made is not given here.

Test: THP-1 cell cytotoxicity, dose response, cytotoxicity control for non-replicating M. tuberculosis project (AID 489025)
Details: THP-1 cell viability; series mostly up to 40 µM; viability: at the top concentration

Compound	viability [%]
O=c1oc2ccccc2nc1/C=C(\O)c1ccc(Br)cc1	96.4
C/C(=N/NC(=O)c1ccco1)c1ccc(Br)s1	71.9
CC(C)(C)NCC1(CO)SC(N)=NC1=O (stereo not given)	103
COc1n[nH]c(C(=O)Nc2cc(F)ccc2C)c1[N+](=O)[O-]	95.2
O=C(C/C=N\OCc1ccc([N+](=O)[O-])cc1)Nc1ccc(F)cc1F	104
CCc1cc2c3c(c1)C(C)CC(C)(C)N3C(=O)/C2=C1\SC(=O)NC1=O (stereo not given)	91.8
O=C(COC(=O)COc1ccc(Nc2ccccc2)cc1)NCc1ccco1	112
COc1ccccc1N1CCN(C(=O)c2ccc([N+](=O)[O-])s2)CC1	79.4
COC(=O)CC(=O)N1CCN(c2ccc(Cl)c(Cl)c2)CC1	98.6
CC(C)(C)c1ccc(OCCCC(=O)NC2=NCCS2)cc1	83.3
COc1cc(C=O)ccc1OCCOCCOc1ccc(Cl)cc1	115
O=C1/C(=C\c2ccco2)SC(=S)N1c1ccc(O)cc1	97.8
CCOc1cc(C=O)cc(N=Nc2cccc([N+](=O)[O-])c2)c1O	80
O=C(Oc1ccccc1)c1cccc(COC(=O)c2cnccn2)c1	86
CCOC(=O)C1CSC(CC(=O)Nc2ccc(Cl)c(Cl)c2)C(=O)N1 (stereo not given)	94.3
CC(C)(C)NC(=O)C(=O)NNC(=O)COc1ccc(Br)cc1	101
CC(/C=C/c1ccccc1)=N\NC(=O)c1ccc2c(c1)OCCO2	106
O=C(N/N=C\C=C\c1ccco1)c1cncc(Br)c1	112
CCC(=O)c1ccc(OC(=O)c2ccc(Br)o2)cc1	123
Cc1cc(C)n2[nH]c(=O)c(N=Nc3cccc(Cl)c3)c2n1	113
Clc1ccc2c(N3CCCC3)ccnc2c1	73.8
Cc1ccc2[nH]c(C)c(CCNC(=O)c3cc4cc([N+](=O)[O-])ccc4oc3=O)c2c1	79.7
CCc1ccc(OCCCC(=O)NCc2ccco2)cc1	77.9
CCCOC(=O)c1ccc(OC(=O)c2ccco2)cc1	91.8
COc1ccc(OCCOC(=O)c2cccs2)cc1	99.6

Compound	viability [%]
O=C(COc1ccc([N+](=O)[O-])cc1)NNC(=O)c1cccs1	120
c1ccc2[nH]c(NC3=NCCC3)nc2c1	102
Cc1cc2n(n1)SC(Nc1ccccc1)N2 (stereo not given)	99.7
O=C(COC(=O)c1cc(Br)ccc1Cl)NC1CCCC1	124
COC(=O)COc1ccc2c(-c3cccc([N+](=O)[O-])c3)cc(=O)oc2c1	104
O=C(CN1CCC(NC(=O)c2cccc(F)c2)CC1)Nc1ccc(Br)cc1	99.6
NC(=O)C1(N2CCCCC2)CCN(C2CC(=O)N(CCc3ccccc3)C2=O)CC1 (stereo not given)	99.9
c1ccc(OCc2nnc3sc(-c4cccs4)nn23)cc1	105
c1ccc(OCc2nn3c(-c4ccccn4)nnc3s2)cc1	107
CCOC(=O)Cn1cc(C#N)c2cccc(CC)c21	89.5
Cc1occc1C(=O)N/N=C/C(Br)=C\c1ccccc1	82.6
Cc1oc(=O)c(NC(=O)c2ccccc2)cc1C(=O)c1ccccc1	73.8
O=C(O)c1ccccc1-c1ccccc1C(=O)Nc1nc2ccccc2s1	95.6
O=C(COC(=O)c1ccc(O)cc1O)c1ccc2c(c1)OCO2	105
O=C(COC(=O)c1cc(Br)ccc1O)Nc1ccc2c(c1)OCO2	112
COc1ccc(OC(=O)c2cc3ccccc3o2)cc1	108
CCCC(O)(CCC)C(=O)NNc1ccc(C)cc1	106
O=c1[nH][nH]c(-c2ccccc2O)c1C(C[N+](=O)[O-])c1cccc(Cl)c1 (stereo not given)	115
CCCC(=O)N1CCC(Cc2ccccc2)CC1	100
O=C(CN1CCC(Cc2ccccc2)CC1)NC(=O)NC1CCCCC1	96.4
C[C@@H]1CN=C2N(CCNC(=O)CCC3CCCCC3)[C@H](Cc3ccc(O)cc3)CN21	82.8
CC(C)[C@H]1CN=C2N(C[C@H](C)NC(=O)CCC3CCCCC3)[C@H](Cc3ccc(O)cc3)CN21	81.4
O=C(c1ccccc1)C1CN(Cc2ccccc2)CCC1(O)c1ccccc1 (stereo not given)	110
CC(C)CNc1nc(=S)nc(N(C)C)[nH]1	101
O=C(COc1ccc(Br)cc1)Nc1ccc([N+](=O)[O-])cn1	105

Compound	viability [%]
COc1ccc(Cc2nnc(-c3ccccc3)o2)cc1	101
O=C(Nc1nccs1)c1sc2ccccc2c1Cl	77.2
CCn1nnc(NC(=O)c2sc3ccccc3c2Cl)n1	119
NC1CCN(c2c(F)cc3c(=O)c(C(=O)O)cn(C4CC4)c3c2Cl)C1 (stereo not given)	120
Cc1ccc(NC(=O)COC(=O)C(NS(=O)(=O)c2ccc(Cl)cc2)C(C)O)cc1C (stereo not given)	96.9
CCc1ccccc1NC(=O)C1COc2ccccc2O1 (stereo not given)	93.5
CCOCCOC(=O)c1ccc(NC(=O)C2COc3ccccc3O2)cc1 (stereo not given)	102
CCOC(=O)c1cc2cc3ccccc3cc2oc1=O	94.6
Cc1ccc2nc(CCc3nc4ccc(C)cc4[nH]3)[nH]c2c1	81.3
O=C(COC(=O)CC1CCCC1)Nc1ccc(Cl)cn1	118
CCOc1ccc(OCC(=O)Nc2ccc(OC)cc2)cc1	105
CC(=O)c1ccc(OC(=O)c2ccc(-n3nc(C)cc3C)cc2)cc1	113
CCOC(=O)c1nn(-c2ccccc2)c2nc(Nc3ccccc3)cc(=O)n12	108
Cc1cc(C)n(-c2ccc(C(=O)Oc3ccc4c(c3)OCO4)cc2)n1	108
O=C(OCc1c(Cl)cccc1Cl)c1ccccn1	112
CCCN1C(=O)S/C(=C\c2ccc(N3CCOCC3)o2)C1=O	73.1
COc1ccc2oc(=O)c(/C(C)=N/NC(=O)c3ccncc3)cc2c1	88
C/C(=N\Nc1ccc(Cl)cc1)c1c(O)cc(C)oc1=O	109
COc1cccc(C(=O)C2CCCN(CC3=Cc4cc(OC)ccc4OC3)C2)c1 (stereo not given)	79.1
CCn1cc(C(=O)NC(C)C23CC4CC(CC(C4)C2)C3)cn1 (stereo not given)	102
O=C(c1ccc(Cl)cc1)c1nnc(-c2ccncc2)o1	101
O=C(CCc1ccccc1F)N1CCN(c2ccccc2)CC1	101
Cc1ccc(S(=O)(=O)N2CCC(C(=O)OCc3ccccc3)CC2)cc1C	112
O=C(OCC(=O)N1CCN(c2ccccc2)CC1)c1ccc(Cl)cc1[N+](=O)[O-]	97.4
O=C(OCC(=O)N1CCN(c2ccccc2)CC1)c1ccc2ccccc2n1	97.3
